# Out of some 410,000 compounds screened, about 5,100 (1.2%) were called active. A call without a number means that no potency is given here. Not shown: some 8% with an inconclusive outcome. Calls follow the shape of the full dose curve; tested in HEK293T cells. Many of the other results were omitted from the sample, so actives are more common in it than they were.
# Test: High Throughput Screening for Foot and Mouth Disease Virus Antivirals; also: read-out not given here; nearly all actives have a fitted effect of over 45% in size
# Conditions: FMDV antiviral cell-based qHTS; series mostly up to 57.9 µM
# Potency is read from the fitted curve at half-maximal effect.
row,Structure (SMILES),Potency
1,CSc1nnc(NC(=O)c2nc(S(=O)(=O)Cc3ccc(C)cc3)ncc2Cl)s1,12.6 µM (active)
2,CCCCc1nnc(NC(=O)CSc2nc(N)cc(=O)[nH]2)s1,inactive
3,Nc1ccc([N+](=O)[O-])cc1,inactive
4,OC[C@@H]1CN(Cc2cccs2)C[C@H](n2cnc3c(Nc4ccccc4)ncnc32)O1,inactive
5,CCCn1c(=N)n(CC(O)COc2ccccc2OC)c2ccccc21 (centres undefined),inactive
6,O=C(CN1Cc2ccccc2OC(c2ccccc2)C1)N1CCCCC1c1cccnc1 (centres undefined),inactive
7,O=C(Nc1ccc2c(c1)nc1n2CCCCC1)c1cc(S(=O)(=O)N2CCOCC2)ccc1Cl,25.1 µM (active)
8,COc1cccc(-c2nc(CS(=O)(=O)CC(=O)N3CCN(c4cc(C)ccc4C)CC3)c(C)o2)c1,20 µM (active)
9,COc1ccc(CNc2ncncc2-c2ccccc2OC)c(OC)c1,inactive
10,C=CCOc1ccc(/C=C/C(=O)OC(C)C(=O)Nc2ccc(NC(C)=O)cc2)cc1 (centres undefined),inactive
11,Cc1ccnc(SCCn2c(Br)nc3c2c(=O)[nH]c(=O)n3C)n1,inactive
12,C=C1C(=O)C23C(O)C1CCC2[C@]12COC3(O)C(O)C1C(C)(C)CC[C@H]2O (some centres undefined),28.2 µM (active)
13,COCCCNC(=O)c1ccc(-c2c(C)noc2C)c2ccoc12,inactive
14,COc1cc2c(=O)n(C)c3ccccc3c2cc1OC,inactive
15,CC1CN/C(=C\C(=O)c2ccc(Br)cc2)C(=O)N1 (centres undefined),12.6 µM (active)
16,O=C(CSc1nc2c(c(=O)[nH]1)CN(Cc1ccc3c(c1)OCO3)CC2)Nc1cc(F)ccc1F,inactive
17,CN(c1ccccc1)S(=O)(=O)c1cc(C(=O)OCC(=O)N2CCN(C(=O)c3ccco3)CC2)ccc1Cl,25.1 µM (active)
18,Cc1ccccc1-c1nc(CS(=O)(=O)CC(=O)Nc2cc(Cl)cc(Cl)c2)c(C)o1,inactive
19,COc1ccccc1Cc1nc2ccccc2nc1SCC(=O)N1CCCc2ccccc21,inactive
20,CCCCOc1ccc(C(=O)Nc2cccc(-c3nc4ccccc4o3)c2C)cc1,inactive
21,CCCCCCCCCCCC(=O)O[C@H](CC(=O)O)C[N+](C)(C)C,inactive
22,CC(N)(C(=O)O)c1ccc(-c2nn[nH]n2)cc1 (centres undefined),inactive
23,Cc1ccc2oc(=O)c3cnn(CC(=O)N4CCN(c5cccc(Cl)c5)CC4)c3c2c1,inactive
24,Cc1cc(-c2ccnc(-n3ncc(C(=O)NCCc4ccncc4)c3C)n2)c(C)s1,inactive
25,c1ccc(CC2CCN(c3nc4ccccc4n4cnnc34)CC2)cc1,inactive

row,Structure (SMILES),Potency
1,COc1ccccc1-c1cc(NCc2cccs2)ncn1,inactive
2,C1CC[C@H]([C@@]23C[C@H](C[C@H]4CCCN[C@H]42)[C@@H]2CCCCN2C3)NC1,inactive
3,COc1ccc(C(CCN(Cc2ccc(OC)c(OC)c2)C(=O)CCl)c2ccccc2)cc1 (centres undefined),31.6 µM (active)
4,Cc1cc(C(=O)CSc2nc(N)cc(=O)[nH]2)c(C)n1CCc1ccc(Cl)cc1,22.4 µM (active)
5,Cc1ccccc1-c1nc(N(C)Cc2ccco2)c2ccccc2n1,inactive
6,COc1ccccc1N1CCN(C(=O)c2ccc(Cl)c(S(=O)(=O)N3CCCC3)c2)CC1,20 µM (active)
7,CCCCNC(=O)c1ccc2c(c1)NC(=O)C(C(C)C)N2 (centres undefined),inactive
8,COc1cc(-c2cccnc2)cc2c1OCCN(C(=O)Cc1csc(C)n1)C2,inactive
9,O=C(CSc1ncc(CO)n1Cc1ccc(Cl)cc1)NCc1ccc(F)cc1,inactive
10,COc1ccc2c(c1)CCc1cnc(-n3ncc(C(=O)NCCN4CCOCC4)c3C)nc1-2,inactive
11,O=C(CC(c1cccs1)N1Cc2ccccc2C1=O)Nc1ccc(F)cc1F (centres undefined),inactive
12,COCCn1c(=O)c(-c2cc(F)cc(F)c2)nc2cnc(N3CCNCC3)nc21,inactive
13,COc1ccc(-c2nn3c(=O)cc(CN4CCN(C(=O)c5ccc(OC)c(OC)c5)CC4)nc3s2)cc1,inactive
14,CCOc1ccccc1-n1c(SCC(=O)NCc2ccco2)nnc1-c1ccncc1,inactive
15,COc1ccccc1CNc1nc2ccc(Cl)cc2n2cnnc12,inactive
16,NCCCCCC(=O)N/N=C/c1ccc2nccnc2c1,inactive
17,COc1ccc(CNC(=O)CSCc2nc(-c3ccccc3F)oc2C)cc1,inactive
18,O=C(C1CCC(Cn2c(=O)c3sccc3n(Cc3ccccc3F)c2=O)CC1)N1CCCCC1 (centres undefined),inactive
19,Cc1ccc(C)c(N2CCN(C(=O)CCCCn3c(=O)[nH]c4ccccc4c3=O)CC2)c1,20 µM (active)
20,COc1ccc(CCNC(=O)CCCCn2c(=O)c3ccccc3n(Cc3ccccc3)c2=O)cc1OC,inactive
21,O=C(c1ccco1)N1CCC[C@@]2(CCN(Cc3nccs3)C2)C1,inactive
22,CC(C)c1nccn1S(=O)(=O)c1cc([N+](=O)[O-])ccc1Cl,inactive
23,O=C(/C=C/Sc1ncn[nH]1)c1ccc(Cl)cc1,28.2 µM (active)
24,Cc1cccc(C2CC(=O)Oc3c2c(=O)n(C)c2ccccc32)c1 (centres undefined),inactive
25,Cc1cc(C(=O)COc2ccccc2[N+](=O)[O-])c(C)n1-c1cccc(S(=O)(=O)N2CCOCC2)c1,12.6 µM (active)

row,Structure (SMILES),Potency
1,O=C(Nc1cc(-c2nc3ccccc3o2)ccc1Cl)c1cc([N+](=O)[O-])ccc1N1CCOCC1,inactive
2,CN(C)C(=O)c1ccc(-c2cncnc2NC2CCNCC2)cc1,inactive
3,Cc1cc2ccccc2n1CCNC(=O)c1ccc(F)cc1,inactive
4,Cc1cccc(-n2ncc(C(=O)N3CCc4ccccc4C3)c2C2CCN(C(=O)OC(C)(C)C)CC2)c1,2 µM (active)
5,Cc1ccnc(NS(=O)(=O)c2ccc(NC(=O)c3ccc(S(=O)(=O)N4CCOCC4)cc3)cc2)n1,inactive
6,Cn1c(=O)c2c(nc(NCCc3ccccc3)n2Cc2ccccc2)n(C)c1=O,14.1 µM (active)
7,COc1cccc(CNc2nc(NCc3ccccc3OC)nc3ccsc23)c1,25.1 µM (active)
8,O=C(Nc1ccccc1C(=O)N1CCOCC1)c1ccc(CSc2ccccc2)cc1,inactive
9,O=C(NCCCc1ccccc1)c1ccc2c(c1)sc1nc(-c3ccc(F)cc3)cn12,inactive
10,CCN1/C(=C\c2ccc3ccccc3[n+]2CC)Sc2cc(C)ccc21,35.5 µM (active)
11,Cc1ccc(S(=O)(=O)n2nc(-c3ccc(Cl)cc3)nc2NCc2ccccc2)cc1,inactive
12,NS(=O)(=O)c1ccc(NC(=O)COc2ccc(S(=O)(=O)NC3CCCCC3)cc2)cc1,inactive
13,CC(c1cccnc1)N(CCN(C)C)C(=O)Nc1ccc(Cl)c(Cl)c1 (centres undefined),inactive
14,CCc1nc2cccnc2n1-c1ccc(C(=O)O)cc1,inactive
15,COc1cc(CCC(=O)Nc2ccncc2Cl)cc(OC)c1OC,inactive
16,CCOc1cc(C(=O)Nc2nnc3n2CCS3)cc(OCC)c1OCC,inactive
17,Cc1cc(C(=O)NCC2Cc3cccc(-c4cncnc4)c3O2)c(C)o1 (centres undefined),inactive
18,Cc1cccc(C(CC(=O)NCC2(c3ccccc3)CCCC2)c2ccccc2)c1O (centres undefined),inactive
19,CC1=Nc2cc(C(=O)N3CCC(C)CC3)ccc2Sc2ccc(Cl)cc21,inactive
20,O=C(NCC1Cc2cc(F)cc(-c3cnccn3)c2O1)C1COc2ccccc2O1 (centres undefined),inactive
21,CCc1nn(CC(=O)Nc2cc(C)cc(C)c2)c(=O)c2cc3sccc3n12,inactive
22,CC(=O)N1CCC2(CCCN(Cc3ccc(C#N)cc3)C2)CC1,inactive
23,COc1ccc2[nH]cc(CCNc3ncnc4ccc(-c5ccccc5CN(C)C)cc34)c2c1,inactive
24,COc1cc(=O)n2c(c1C(=O)N(C)Cc1nccs1)CCN(Cc1ccc(Cl)cc1)CC2,inactive
25,O=C(c1ccccc1)N1CCN(c2cc(-c3ccccc3)nc3cc(-c4cccc(Cl)c4)nn23)CC1,25.1 µM (active)

row,Structure (SMILES),Potency
1,Oc1c(C(c2ccc(F)cc2)N2CCN(Cc3ccccc3)CC2)sc2nc(-c3ccco3)nn12 (centres undefined),inactive
2,CCCOc1cccc(C(=O)Nc2cccc(NC(=O)c3ccc(C(C)(C)C)cc3)c2)c1,inactive
3,O=C(c1ccco1)N1CCC[C@@]2(CCN(c3ccccc3)C2)C1,inactive
4,CCOC(=O)N1CCN(Cc2ccc3c(c2)CN(C(=O)c2cccc(-n4cccn4)c2)CCO3)CC1,inactive
5,O=C(Nc1ccccc1Cl)/C(Cl)=C(\Cl)S(=O)c1ccccc1 (centres undefined),7.08 µM (active)
6,O=C(COC(=O)CNC(=O)C1CCCCC1)NCc1ccccc1,inactive
7,COc1ccccc1CC(=O)Nc1ccc(S(=O)(=O)N2CCCC2)cc1,inactive
8,CCN(CC)S(=O)(=O)c1ccc2c(c1)N(CC(=O)NCC(C)c1ccccc1)C(=O)CO2 (centres undefined),inactive
9,C#CCOc1ccccc1/C=C1/C(=O)ON=C1C,39.8 µM (active)
10,COC(=O)c1ccccc1NC(=O)Cn1c(=O)cc(C)c2c(C)nn(-c3cccc(Cl)c3C)c21,inactive
11,COc1cccc(-c2nc(Nc3ccncc3)c3ccccc3n2)c1,inactive
12,O=C(c1cccc(C(=O)N2CCN(c3ccc(F)cc3)CC2)c1)N1CCN(c2ccc(F)cc2)CC1,39.8 µM (active)
13,CCOC(=O)CSc1nc2ccc(C)cc2n2cnnc12,inactive
14,COc1ccc(CNc2ncnc3ccc(-c4cccnc4)cc23)c(OC)c1,inactive
15,Cc1ccc(NC(=O)COc2coc(CN3CCc4ccccc4C3)cc2=O)cc1Cl,inactive
16,CC(C)=CC1C(C(=O)O)C1(C)C (centres undefined),inactive
17,CC(OC(=O)CN1C(=O)C2CCCCC2C1=O)C(=O)Nc1ncc(Cl)cc1Cl (centres undefined),inactive
18,COC1[C@H](OC(N)=O)C(O)[C@H](Oc2ccc3c(O)c(NC(=O)c4ccc(O)c(CC=C(C)C)c4)c(=O)oc3c2C)OC1(C)C (some centres undefined),inactive
19,COc1ccc(NC(=O)CSc2nccn2C2CCCC2)cc1OC,inactive
20,CCN(CC)CCOC(=O)c1cc2cc(COC)ccc2o1,inactive
21,Cc1c(S(=O)(=O)O)oc2c1C(=O)C(=O)c1c-2ccc2c1CCCC2(C)C,inactive
22,COc1cccc2oc(CCc3ccccc3)cc(=O)c12,inactive
23,COC1C[C@@H](O[C@@H]2C(C)C(=O)OC(C)C(C)C(O)C(C)C(=O)[C@@]3(CO3)CC(C)C(OC3OC(C)CC(N(C)C)C3O)C2C)OC(C)[C@@H]1O (some centres undefined),inactive
24,COc1ccccc1C(=O)N[C@@H]1c2ccccc2C2(CCN(Cc3nc(C(C)C)cs3)CC2)[C@H]1O,11.2 µM (active)
